The record followed here is PubChem BioAssay.

Several values for one entry are separate records, joined by “and”; a condition that tells them apart may be missing. Equal values may be shown once. Inconclusive results are not listed. Activity calls are given as the source filed them.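 Rule for the calls, unless noted: active = normalized viability below 100% at a tested concentration; inactive = the rest.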

The viability is a read-out of living cells in per cent, often relative to untreated cells. As usually defined, the AC50 is the midpoint of the concentration-response curve, whichever way the signal moves. By inhibition is commonly meant the change of the read-out against control, counted positive when it falls.

Assay [1] in a line: drug combination growth inhibition, ovarian cancer – cell-based, oncology-focused library, rucaparib conditional, profiling panel (AID 1508598). The note with it: patient-derived ovarian cancer cells, CellTiter-Glo viability, 144 h, stronger effect = lower value. (ATP-based viability assays read luminescence as a measure of living cells.)
Assay [2] can be described thus: viability loss in pontine glioma line – cell-based, SU-DIPG-IV, MIPE4.0, CellTiter-Glo, qHTS, dose response (AID 1347063; cut-off not given, nearly all actives have AC50 up to about 30 µM;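 note: compound exposure lasted 48 hours before the viability readout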). The following applies: CellTiter-Glo ATP luminescence.
Assay [3] can be described thus: viability loss in pontine glioma line – cell-based, SU-DIPG-XIII, MIPE5.0, CellTiter-Glo, qHTS, dose response (AID 1347064; cut-off not given, nearly all actives have AC50 up to about 23 µM;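 for AC50: cells exposed to compound for 48 hours before the viability read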). The following applies: CellTiter-Glo ATP luminescence.
Assay [4] can be described thus: JHH-DIPG-1 glioma cell viability, MIPE5.0 library, CellTiter-Glo luminescence, qHTS (AID 1347067; cut-off not given, nearly all actives have AC50 up to about 26 µM;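 note: cells exposed to compound for 48 hours before readout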). The note with it: JHH-DIPG-1 glioma viability, CellTiter-Glo ATP luminescence.
Assay [5] is described as follows: growth inhibition of DIPG cells – cell-based, MIPE5.0 library, qHTS (AID 1347068; cut-off not given, nearly all actives have IC50 up to about 30 µM). The following applies: SU-DIPG-XXV viability.
The nature of assay [6]: compounds altering HSF1 focus formation in cells – imaging, Selleck Cancer Library (AID 1347162; in the data active = plate-normalised HSF1 focus index below about 0.46). The note with it: human cells, HSF1 nuclear foci imaging, at 10 µM; SSMD: measured here: HSF1 foci SSMD mean; cell count: measured here: cell number; plate-normalised HSF1 focus index: stronger effect = lower value.
Assay [7] is described as follows: viability loss in pontine glioma line – cell-based, SU-DIPG-XXV, MIPE5.0, CellTiter-Glo, qHTS, dose response (AID 1347065; cut-off not given, nearly all actives have AC50 up to about 26 µM;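 note: cells exposed to compound for 48 hours before ATP readout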). The following applies: CellTiter-Glo ATP luminescence.
Assay [8] in a line: compounds altering circadian rhythm period length – cell-based, LOPAC library, luminescence reporter (AID 2774; call rule not given here;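 note: values are relative to mean of DMSO wells on each plate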). The note with it: circadian reporter cells, at 7 µM, actives lie on both sides.
For assay [9], the system named is Hepatitis C virus NS3 helicase. Nature of the assay: blockers of NS3h binding to ssDNA – biochemical, fluorescence polarization, LOPAC1280 library, primary screen (AID 687035; in the data active = inhibition above about 37%). The note with it: Purified HCV NS3 helicase, Cy5-dT15 ssDNA binding fluorescence polarization; stronger effect = higher value; concentration not given here. (In general: In fluorescence polarisation assays a small probe gives low polarisation when free and higher when bound to something large.)

A short description of assay [10]: compounds altering Cy5-DNA-NS3h complex signal – biochemical, LOPAC1280, artefact control for HCV NS3 helicase inhibitor project (AID 687037; call rule not given here). The note with it: Cy5-DNA-NS3h complex fluorescence interference counterscreen.
The nature of assay [11]: growth inhibition of DIPG cells – cell-based, MIPE4.0 library, CellTiter-Glo luminescence, qHTS (AID 1347066; cut-off not given, nearly all actives have AC50 up to about 30 µM;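 note: cells exposed to compound for 48 hours before readout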). The note with it: SU-DIPG-VI viability, CellTiter-Glo ATP luminescence.
Assay [12] can be described thus: viability loss with induced miR-34 in A549 – imaging, A549 dox-inducible miR-34, nuclei and caspase counts, primary screen (AID 1347080;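 active = compounds whose cell count with miR-34 switched on is under 0.7 times the count with it off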). The following applies: A549 miR-34 inducible, Hoechst nuclei count, 48 h.
Assay [13] is described as follows: chitosan synthesis blockers in C. neoformans – flow cytometry, Cibacron Brilliant Red staining (AID 1347148; call rule not given here;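 note: compound exposure lasted three days at 37 degrees C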). The note with it: Cryptococcus neoformans chitosan, stronger effect = lower value; at 10 µM unless noted. (In general: A flow cytometer gives signals particle by particle.)
Assay [14] is described as follows: blockers of cellular phospholipid synthesis – cell-based, LOPAC library, screen 4, primary screen (AID 1347384; call rule not given here). The note with it: animal cells, phospholipid biosynthesis inhibition screen; at 10 µM.
The nature of assay [15]: galactose survival enhancers in mitochondrial complex I cybrids – cell-based, galactose medium, ATP luminescence, primary screen (AID 1645843;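 active = z-score of at least 1.8 in each of two replicates, scored against plate mean and spread of sample wells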;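 note: positive z means more ATP and so rescue of galactose-driven cybrid death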). The following applies: complex I mutant cybrid cells, 72 h, stronger effect = higher value.
Setting [16] is: at 0.0195 µM, OCI-P5x cells, without rucaparib.
Where [17] appears, read: at 0.0781 µM, OCI-C5x cells, with rucaparib 10 µM, 100% = cells with rucaparib alone.
Setting [18] is: at 0.0781 µM, OCI-C5x cells, without rucaparib.
The mark [19] stands for this setting: at 0.0781 µM, OCI-P5x cells, with rucaparib 20 µM, 100% = cells with rucaparib alone.
Setting [20] is: at 0.0781 µM, OCI-P5x cells, without rucaparib.
Where [21] appears, read: at 0.313 µM, OCI-C5x cells, with rucaparib 10 µM, 100% = cells with rucaparib alone.
Setting [22] is: at 0.313 µM, OCI-C5x cells, without rucaparib.
Setting [23] is: at 0.313 µM, OCI-P5x cells, with rucaparib 20 µM, 100% = cells with rucaparib alone.
Setting [24] is: at 0.313 µM, OCI-P5x cells, without rucaparib.
[25] abbreviates: at 1.25 µM, OCI-C5x cells, with rucaparib 10 µM, 100% = cells with rucaparib alone.
Setting [26] is: at 1.25 µM, OCI-C5x cells, without rucaparib.
The mark [27] stands for this setting: at 1.25 µM, OCI-P5x cells, with rucaparib 20 µM, 100% = cells with rucaparib alone.
Setting [28] is: at 1.25 µM, OCI-P5x cells, without rucaparib.
Where [29] appears, read: at 5 µM, OCI-C5x cells, with rucaparib 10 µM, 100% = cells with rucaparib alone.
The mark [30] stands for this setting: at 5 µM, OCI-C5x cells, without rucaparib.
Setting [31] is: at 5 µM, OCI-P5x cells, with rucaparib 20 µM, 100% = cells with rucaparib alone.
The mark [32] stands for this setting: at 5 µM, OCI-P5x cells, without rucaparib.

On to `Cc1nc(N)sc1-c1ccnc(Nc2ccc(N3CCOCC3)cc2)n1`, for which the viability was 113% (inactive) in assay [1] (setting [16]); 109% (inactive) in assay [1] (setting [17]); 108% (inactive) in [1] (setting [18]); 115% (inactive) in assay [1] (setting [19]); 115% (inactive) in assay [1] (setting [20]); 109% (inactive) in [1] (setting [21]). In addition, the viability in assay [1] (setting [22]) was 110% (inactive); in assay [1] (setting [23]), 116% (inactive); in assay [1] (setting [24]), 113% (inactive); in assay [1] (setting [25]), 101% (inactive); in assay [1] (setting [26]), 113% (inactive); in [1] (setting [27]), 113% (inactive). The viability is 111% (inactive) in assay [1] (setting [28]); 107% (inactive) in assay [1] (setting [29]); 108% (inactive) in [1] (setting [30]); 97% (active) in [1] (setting [31]); 102% (inactive) in assay [1] (setting [32]).

As to `CC[C@H](Nc1ncnc2nc[nH]c12)c1nc2cccc(F)c2c(=O)n1-c1ccccc1`, in assay [2], the AC50 was 16.6 µM (active). Also, the call in [3], in assay [4] and in assay [5] was inactive. Besides, in [6], the SSMD was 2.21. The molecule also had a cell count in assay [6] of 7370. The plate-normalised HSF1 focus index in assay [6] is 1.08 (inactive). The viability was 99.3% (active) in [1] (at 0.000305 µM, OCI-C5x cells, with rucaparib 10 µM, 100% = cells with rucaparib alone); 121% (inactive) in assay [1] (at 0.000305 µM, OCI-C5x cells, without rucaparib); 96.5% (active) in assay [1] (at 0.000305 µM, OCI-P5x cells, with rucaparib 20 µM, 100% = cells with rucaparib alone); 104% (inactive) in [1] (at 0.000305 µM, OCI-P5x cells, without rucaparib); 104% (inactive) in [1] (at 0.00122 µM, OCI-C5x cells, with rucaparib 10 µM, 100% = cells with rucaparib alone); 124% (inactive) in assay [1] (at 0.00122 µM, OCI-C5x cells, without rucaparib). Besides, the viability is 98.6% (active) in [1] (at 0.00122 µM, OCI-P5x cells, with rucaparib 20 µM, 100% = cells with rucaparib alone); 105% (inactive) in assay [1] (at 0.00122 µM, OCI-P5x cells, without rucaparib); 108% (inactive) in assay [1] (at 0.00488 µM, OCI-C5x cells, with rucaparib 10 µM, 100% = cells with rucaparib alone); 116% (inactive) in [1] (at 0.00488 µM, OCI-C5x cells, without rucaparib); 82.2% (active) in assay [1] (at 0.00488 µM, OCI-P5x cells, with rucaparib 20 µM, 100% = cells with rucaparib alone); 96.9% (active) in assay [1] (at 0.00488 µM, OCI-P5x cells, without rucaparib). The viability is 101% (inactive) in [1] (at 0.0195 µM, OCI-C5x cells, with rucaparib 10 µM, 100% = cells with rucaparib alone); 138% (inactive) in [1] (at 0.0195 µM, OCI-C5x cells, without rucaparib); 87.8% (active) in assay [1] (at 0.0195 µM, OCI-P5x cells, with rucaparib 20 µM, 100% = cells with rucaparib alone); 105% (inactive) in assay [1] (setting [16]); 110% (inactive) in [1] (setting [17]); 129% (inactive) in assay [1] (setting [18]). The viability in [1] (setting [19]) is 96.3% (active); in [1] (setting [20]) it was 104% (inactive); in [1] (setting [21]) it was 105% (inactive); in assay [1] (setting [22]), 119% (inactive); in assay [1] (setting [23]), 103% (inactive); in assay [1] (setting [24]), 115% (inactive). The viability is 103% (inactive) in assay [1] (setting [25]); 139% (inactive) in assay [1] (setting [26]); 105% (inactive) in assay [1] (setting [27]); 109% (inactive) in assay [1] (setting [28]); 110% (inactive) in [1] (setting [29]); 133% (inactive) in [1] (setting [30]). Moreover, the viability in assay [1] (setting [31]) is 98.1% (active); in assay [1] (setting [32]) it was 102% (inactive).

With `CNC(=O)c1c(C)oc2cc(Oc3ncnc4cc(OC)c(OC)cc34)ccc12`, the AC50 in assay [3] was 9.34 µM (active); in assay [7], 6.61 µM (active).

With `Cc1ccc(S(=O)(=O)N[C@@H](Cc2ccccc2)C(=O)CCl)cc1`, the period change in assay [8] was -0.14 h (inactive). For the same molecule, the inhibition in [9] is -4% (inactive). Moreover, in assay [10], the fluorescence ratio (interference) was 1 (inactive). For the same molecule, the AC50 is 18.7 µM (active) in [2], 18.6 µM (active) in [7], 20.9 µM (active) in [11] and 23.5 µM (active) in assay [4]. In addition, the fold change in assay [12] (stronger effect = lower value, cell number ratio, induced over uninduced) was 1.17 (inactive) and 1.22 (inactive); in assay [12] (measured here: relative caspase fold change +Dox/-Dox) it was 0.738 and 0.849. Moreover, the cell count was 1870 and 962 in assay [12] (measured here: total cells with miR-34 induction, stronger effect = lower value); 1600 and 786 in [12] (measured here: total cells without miR-34 induction). The fold fluorescence in [13] was 6.27 [at 142.1 µM] (inactive). Moreover, the result in assay [14] was inactive. The z-score in assay [15] is -1.34 (inactive).
